Reference: PubChem BioAssay (EPA / NIEHS)
Activity calls are given as the source filed them. The calls were made as follows: active = hit-call score of the fitted dose curve at least 0.9, where 1 is the maximum; inactive = score below 0.9.

Assays:
[1] = target: Bile acid receptor (Homo sapiens) (UniProt Q96RI1); assay: ATG_IR1_CIS: Attagene CIS-FACTORIAL HepG2 Assay for human Nuclear Receptor Subfamily 1 Group H Member 4 (NR1H4), IR1 submotif (AID 2282946); conditions: IR1 reporter transcription, actives raise or lower the signal
Procedure, shortened: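 Transient MRTU transfection, HepG2; 24 h dosing; RNA → RT-PCR → 6-FAM primer extension → HpaI digest → capillary electrophoresis fluorescence. Gain/loss of signal fitted relative to DMSO.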

[2] = ATG_GRE_CIS: Attagene CIS-FACTORIAL HepG2 Assay for human Glucocorticoid Response Elements (GRE) (AID 2282947); conditions: HepG2 GRE cis-reporter, Attagene multiplex mRNA; actives raise or lower the signal
Procedure, shortened: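 HepG2 cells transiently transfected with multiple cis-promoter reporter units measure endogenous TF activity; 24 h compound exposure. Reporter mRNA quantified by RT-PCR, FAM labelling, HpaI digestion and capillary electrophoresis; bidirectional fit vs DMSO baseline.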

[3] = ATG_ISRE_CIS: Attagene CIS-FACTORIAL HepG2 Assay for human Interferon Regulatory Factor 1 (IRF1) binding to an Interferon-Stimulated Response Element (ISRE) (AID 2282948); conditions: HepG2 ISRE cis-reporter (Attagene), mRNA transcription readout; actives raise or lower the signal
Procedure, shortened: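 Transfected HepG2 (multiple reporter transcription units, cis elements) dosed 24 h. RNA → oligo(dT) RT → PCR → 6-FAM primer extension → HpaI → CE. DMSO = negative control/baseline.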

[4] = ATG_M_32_CIS: Attagene CIS-FACTORIAL HepG2 Assay for M32 Transcription Factor (Internal Marker) (AID 2282949); conditions: HepG2 Attagene cis-factorial M32 reporter, mRNA; actives raise or lower the signal;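 also: background control marker of the multiplexed CIS panel rather than a real target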
Procedure, shortened: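 Following 24 h chemical exposure of HepG2 cells transiently expressing cis-promoter reporter constructs, reporter transcript levels were determined by RT-PCR with fluorescent labelling and capillary electrophoresis, then fitted bidirectionally against DMSO.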

[5] = ATG_M_06_CIS: Attagene CIS-FACTORIAL HepG2 Assay for M06 Transcription Factor (Internal Marker) (AID 2282950); conditions: HepG2 Attagene CIS-FACTORIAL M06 internal marker reporter; actives raise or lower the signal
Procedure, shortened: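 Cells (HepG2, transiently carrying cis-driven reporter units) receive chemical for 24 h before RNA isolation. Reporter cDNA is PCR-amplified, FAM-labelled by primer extension, HpaI-digested and sized on a capillary analyser.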

[6] = target: Hepatocyte nuclear factor 6 (Homo sapiens) (UniProt Q9UBC0); assay: ATG_HNF6_CIS: Attagene CIS-FACTORIAL HepG2 Assay for human Hepatocyte Nuclear Factor 6 (HNF6) (AID 2282952); conditions: HepG2 Attagene cis-factorial HNF6 reporter transcription; actives raise or lower the signal
Procedure, shortened: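 HepG2 cells transiently transfected with cis-element-driven multiplexed reporter units measuring endogenous transcription factor activity. After 24 h exposure, reporter mRNA quantified by RT-PCR, FAM-labelled fragments and capillary electrophoresis; bidirectional fitting versus DMSO.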

[7] = target: Heat shock factor protein 1 (Homo sapiens) (UniProt Q00613); assay: ATG_HSE_CIS: Attagene CIS-FACTORIAL HepG2 Assay for human Heat Shock Transcription Factor 1 (HSE) (AID 2282953); conditions: HepG2 HSE cis-reporter, Attagene RNA transcription; actives raise or lower the signal
Procedure, shortened: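 Liver-derived HepG2 cells carry transiently introduced multiple reporter units governed by cis promoters. Reporter RNA measured 24 h post-dose through reverse transcription, PCR amplification, fluorescent labelling and capillary electrophoresis, normalised to DMSO.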

[8] = ATG_MRE_CIS: Attagene CIS-FACTORIAL HepG2 Assay for human Metal Responsive Element (MRE) (AID 2282954); conditions: HepG2 MRE cis-reporter transcription, Attagene multiplex; actives raise or lower the signal
Procedure, shortened: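 HepG2 cells transiently transfected with multiple cis-element reporter units measure endogenous MTF1-driven transcription. After 24 h compound exposure, reporter mRNA is quantified by RT-PCR with 6-FAM labelling, HpaI digestion and capillary electrophoresis; bidirectional fits versus DMSO.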

[9] = ATG_PBREM_CIS: Attagene CIS-FACTORIAL HepG2 Assay for human Phenobarbital-responsive Enhancer Module (PBREM) (AID 2282955); conditions: HepG2 PBREM cis-reporter, Attagene multiplexed transcription; actives raise or lower the signal
Procedure, shortened: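 Transfected liver-derived HepG2 cells exposed 24 h; PBREM reporter transcript quantified via RT-PCR and capillary electrophoresis, with activity in either direction referenced to DMSO.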

[10] = target: Paired box protein Pax-6 (Homo sapiens) (UniProt P26367); assay: ATG_Pax6_CIS: Attagene CIS-FACTORIAL HepG2 Assay for human Paired Box 6 (PAX6) (AID 2282956); conditions: HepG2 CIS-FACTORIAL PAX6 reporter transcription, RNA readout; actives raise or lower the signal
Procedure, shortened: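 Transient MRTU transfection of HepG2 → compound exposure 24 h → TriZol RNA, oligo(dT) RT → PCR, 6-FAM primer extension, HpaI cut → capillary electrophoresis; activity fitted both directions against DMSO.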

[11] = ATG_PXRE_CIS: Attagene CIS-FACTORIAL HepG2 Assay for human Pregnane X Receptor Element (PXRE) (AID 2282957); conditions: HepG2 Attagene CIS-FACTORIAL PXRE reporter, mRNA; actives raise or lower the signal
Procedure, shortened: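 HepG2 cells transiently transfected with cis-element-driven multiplexed reporter units; after 24 h chemical exposure, reporter mRNA measured by RT-PCR, 6-FAM labelling, HpaI digestion and capillary electrophoresis. Bidirectional fitting relative to DMSO.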

[12] = ATG_PPRE_CIS: Attagene CIS-FACTORIAL HepG2 Assay for human Peroxisome Proliferator-activated Response Element (PPRE) (AID 2282958); conditions: HepG2 PPRE cis-element reporter, Attagene transcription factor profiling; actives raise or lower the signal
Procedure, shortened: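 Measured endpoint: PPRE-controlled reporter mRNA, detected by RT-PCR and capillary electrophoresis fluorescence, from transiently transfected HepG2 cells 24 h after dosing. Curves fitted in both directions using DMSO baseline.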

[13] = ATG_RORE_CIS: Attagene CIS-FACTORIAL HepG2 Assay for human RAR-related Orphan Receptor Element (RORE) (AID 2282959); conditions: HepG2 Attagene cis-factorial RORE reporter, mRNA; actives raise or lower the signal
Procedure, shortened: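 Transiently transfected HepG2 reporter cells were treated 24 h. Reporter transcripts were detected by RT-PCR and capillary electrophoresis, with bidirectional fitting against DMSO.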

[14] = target: Transcription factor Sp1 (Homo sapiens) (UniProt P08047); assay: ATG_Sp1_CIS: Attagene CIS-FACTORIAL HepG2 Assay for human Specificity Protein 1 (Sp1) (AID 2282961); conditions: HepG2 Sp1 cis-reporter transcription, actives raise or lower the signal
Procedure, shortened: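 Endpoint reflects endogenous Sp1 transcriptional activity, not an exogenous fusion protein: HepG2 cells with transfected cis-regulated reporters, 24 h dosing, RT-PCR/capillary electrophoresis mRNA read-out, DMSO-normalised bidirectional fit.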

[15] = ATG_SREBP_CIS: Attagene CIS-FACTORIAL HepG2 Assay for human Sterol Regulatory Element Binding (SREBP) (AID 2282962); conditions: HepG2 Attagene cis-factorial SREBP reporter, mRNA; actives raise or lower the signal
Procedure, shortened: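 Transfected HepG2 (cis-regulated reporter library, endogenous TFs) → compound 24 h → total RNA → oligo(dT) RT → reporter-specific PCR → FAM primer extension, HpaI cut → CE fluorescence. Fit bidirectional vs DMSO.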

[16] = target: Signal transducer and activator of transcription 3 (Homo sapiens) (UniProt P40763); assay: ATG_STAT3_CIS: Attagene CIS-FACTORIAL HepG2 Assay for human Signal Transducer and Activator of Transcription 3 (STAT3) (AID 2282963); conditions: HepG2, Attagene cis-factorial STAT3 reporter transcription; actives raise or lower the signal
Procedure, shortened: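 HepG2 cells transiently transfected with cis-element-driven multiple reporter transcription units; after 24 h chemical exposure, reporter mRNA measured by RT-PCR, 6-FAM primer-extension labelling, HpaI digestion and capillary electrophoresis. Bidirectional fitting versus DMSO baseline.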

[17] = ATG_TA_CIS: Attagene CIS-FACTORIAL HepG2 Assay for human TA Basal Promoter (AID 2282964); conditions: HepG2 Attagene CIS-factorial TA basal promoter reporter; actives raise or lower the signal
Procedure, shortened: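 Background internal-marker endpoint from a 52-component HepG2 cis-reporter panel. Cells treated 24 h; reporter transcripts quantified via RT-PCR and CE fluorescence against DMSO baseline.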

[18] = ATG_TCF_b_cat_CIS: Attagene CIS-FACTORIAL HepG2 Assay for human T-Cell-Factor with beta-catenin (TCF/b-cat) (AID 2282965); conditions: HepG2 TCF/beta-catenin cis-reporter transcription, actives raise or lower the signal
Procedure, shortened: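 HepG2 cells transiently transfected with multiple cis-promoter-regulated reporter transcription units, so endogenous transcription factor activity is measured. Reporter mRNA read 24 hours after dosing by RT-PCR, fluorescent labelling and capillary electrophoresis; bidirectional fitting against DMSO.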

[19] = target: Hypoxia-inducible factor 1-alpha (Homo sapiens) (UniProt Q16665); assay: ATG_HIF1a_CIS: Attagene CIS-FACTORIAL HepG2 Assay for human Hypoxia Inducible Factor 1 (HIF1A) (AID 2282951); conditions: HepG2 Attagene cis-factorial HIF1a reporter transcription; actives raise or lower the signal
Procedure, shortened: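 Dosed 24 h, transfected HepG2 cells yielded total RNA whose reporter transcripts were RT-PCR-amplified and sized by capillary electrophoresis using fluorescent labelling; DMSO defined baseline, with gain and loss of signal both fitted.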

[20] = ATG_Sox_CIS: Attagene CIS-FACTORIAL HepG2 Assay for human SRY-box transcription factor (SOX) (AID 2282960); conditions: HepG2 Attagene cis-factorial SOX reporter, mRNA; actives raise or lower the signal
Procedure, shortened: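 Gain- or loss-of-signal endpoint, fitted bidirectionally with DMSO as negative control. Based on reporter mRNA from transfected HepG2 cells harvested 24 h post-treatment and quantified via RT-PCR and capillary electrophoresis.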

Measured: AC50

Chain of Signal transducer and activator of transcription 3 (Homo sapiens) (P40763 whole entry, looked up): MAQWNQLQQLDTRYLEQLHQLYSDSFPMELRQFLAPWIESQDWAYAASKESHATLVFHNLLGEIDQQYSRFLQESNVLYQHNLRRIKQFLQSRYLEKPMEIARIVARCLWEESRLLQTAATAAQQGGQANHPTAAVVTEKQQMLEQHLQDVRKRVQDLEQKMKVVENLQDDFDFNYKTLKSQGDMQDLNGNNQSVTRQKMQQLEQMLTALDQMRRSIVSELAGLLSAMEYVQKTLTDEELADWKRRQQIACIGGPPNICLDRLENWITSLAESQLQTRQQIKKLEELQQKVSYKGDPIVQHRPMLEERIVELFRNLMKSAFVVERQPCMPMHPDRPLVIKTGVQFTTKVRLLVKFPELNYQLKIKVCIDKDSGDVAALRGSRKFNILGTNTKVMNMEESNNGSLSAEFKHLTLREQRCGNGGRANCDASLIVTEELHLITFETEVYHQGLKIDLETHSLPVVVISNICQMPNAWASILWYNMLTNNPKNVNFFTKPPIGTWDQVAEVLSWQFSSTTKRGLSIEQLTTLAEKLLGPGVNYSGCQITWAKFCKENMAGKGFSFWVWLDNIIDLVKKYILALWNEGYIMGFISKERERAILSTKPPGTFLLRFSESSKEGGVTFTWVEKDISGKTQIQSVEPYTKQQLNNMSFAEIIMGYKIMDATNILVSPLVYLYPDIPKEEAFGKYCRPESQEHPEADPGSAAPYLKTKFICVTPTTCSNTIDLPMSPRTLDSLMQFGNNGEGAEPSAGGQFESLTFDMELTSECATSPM
Chain of Paired box protein Pax-6 (Homo sapiens) (P26367 whole entry, looked up): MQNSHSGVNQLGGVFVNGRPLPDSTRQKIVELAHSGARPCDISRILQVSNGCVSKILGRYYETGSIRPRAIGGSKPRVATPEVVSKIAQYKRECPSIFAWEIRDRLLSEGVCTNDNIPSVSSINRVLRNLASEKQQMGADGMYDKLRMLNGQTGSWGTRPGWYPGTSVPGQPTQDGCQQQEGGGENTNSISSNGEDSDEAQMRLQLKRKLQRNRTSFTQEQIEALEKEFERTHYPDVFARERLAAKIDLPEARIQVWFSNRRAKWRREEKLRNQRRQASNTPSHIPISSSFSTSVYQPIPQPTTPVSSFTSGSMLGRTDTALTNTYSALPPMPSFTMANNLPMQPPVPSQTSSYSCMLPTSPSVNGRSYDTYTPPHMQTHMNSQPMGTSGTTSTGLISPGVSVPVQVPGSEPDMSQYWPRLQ
Chain of Transcription factor Sp1 (Homo sapiens) (P08047 whole entry, looked up, the tested form may be a part): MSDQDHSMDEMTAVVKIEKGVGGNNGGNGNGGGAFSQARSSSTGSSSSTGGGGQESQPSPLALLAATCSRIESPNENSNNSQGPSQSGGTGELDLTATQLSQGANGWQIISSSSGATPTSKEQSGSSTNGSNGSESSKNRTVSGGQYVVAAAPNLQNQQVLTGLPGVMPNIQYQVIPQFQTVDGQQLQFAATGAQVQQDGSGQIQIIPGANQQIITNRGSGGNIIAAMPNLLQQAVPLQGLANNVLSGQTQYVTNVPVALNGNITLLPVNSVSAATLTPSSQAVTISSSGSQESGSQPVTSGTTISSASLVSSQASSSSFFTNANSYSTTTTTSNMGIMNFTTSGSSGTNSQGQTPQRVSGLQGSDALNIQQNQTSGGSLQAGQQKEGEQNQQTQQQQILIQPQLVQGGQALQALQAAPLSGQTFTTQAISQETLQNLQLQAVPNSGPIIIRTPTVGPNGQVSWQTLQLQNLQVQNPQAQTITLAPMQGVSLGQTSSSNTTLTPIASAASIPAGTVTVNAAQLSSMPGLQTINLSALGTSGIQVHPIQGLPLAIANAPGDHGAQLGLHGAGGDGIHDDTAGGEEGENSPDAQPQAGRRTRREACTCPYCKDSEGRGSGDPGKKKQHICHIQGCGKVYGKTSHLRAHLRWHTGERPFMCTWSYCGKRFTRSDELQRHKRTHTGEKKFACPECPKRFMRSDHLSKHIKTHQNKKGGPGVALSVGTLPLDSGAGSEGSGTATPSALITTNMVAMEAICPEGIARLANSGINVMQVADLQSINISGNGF
Chain of Bile acid receptor (Homo sapiens) (Q96RI1 whole entry, looked up): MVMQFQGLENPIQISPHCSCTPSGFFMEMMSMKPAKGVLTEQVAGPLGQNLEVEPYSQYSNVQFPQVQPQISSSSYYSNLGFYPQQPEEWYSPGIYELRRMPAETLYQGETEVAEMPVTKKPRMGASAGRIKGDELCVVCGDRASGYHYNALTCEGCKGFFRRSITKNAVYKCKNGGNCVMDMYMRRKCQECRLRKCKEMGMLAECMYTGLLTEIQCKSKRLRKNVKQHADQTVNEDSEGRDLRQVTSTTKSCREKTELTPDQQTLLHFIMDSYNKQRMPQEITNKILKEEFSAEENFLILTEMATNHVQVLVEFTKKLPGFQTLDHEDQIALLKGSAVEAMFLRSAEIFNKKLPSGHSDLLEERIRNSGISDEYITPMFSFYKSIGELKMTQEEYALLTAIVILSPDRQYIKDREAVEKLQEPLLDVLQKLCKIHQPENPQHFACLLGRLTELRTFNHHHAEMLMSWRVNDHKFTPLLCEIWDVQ
Chain of Heat shock factor protein 1 (Homo sapiens) (Q00613 whole entry, looked up): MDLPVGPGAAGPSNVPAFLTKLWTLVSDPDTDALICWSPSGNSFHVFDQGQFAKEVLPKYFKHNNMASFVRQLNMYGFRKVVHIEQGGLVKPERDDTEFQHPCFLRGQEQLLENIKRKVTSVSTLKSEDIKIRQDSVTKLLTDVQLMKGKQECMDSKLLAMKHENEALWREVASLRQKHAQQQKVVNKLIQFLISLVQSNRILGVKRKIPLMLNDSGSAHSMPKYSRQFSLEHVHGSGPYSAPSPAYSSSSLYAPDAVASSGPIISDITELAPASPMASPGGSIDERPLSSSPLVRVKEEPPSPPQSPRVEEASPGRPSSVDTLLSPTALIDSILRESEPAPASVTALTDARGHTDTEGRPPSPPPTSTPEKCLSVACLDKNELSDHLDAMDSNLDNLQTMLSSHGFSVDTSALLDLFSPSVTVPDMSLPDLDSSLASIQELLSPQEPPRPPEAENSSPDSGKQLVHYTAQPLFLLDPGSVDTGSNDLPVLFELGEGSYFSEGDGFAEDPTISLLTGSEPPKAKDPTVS
Chain of Hypoxia-inducible factor 1-alpha (Homo sapiens) (Q16665 whole entry, looked up): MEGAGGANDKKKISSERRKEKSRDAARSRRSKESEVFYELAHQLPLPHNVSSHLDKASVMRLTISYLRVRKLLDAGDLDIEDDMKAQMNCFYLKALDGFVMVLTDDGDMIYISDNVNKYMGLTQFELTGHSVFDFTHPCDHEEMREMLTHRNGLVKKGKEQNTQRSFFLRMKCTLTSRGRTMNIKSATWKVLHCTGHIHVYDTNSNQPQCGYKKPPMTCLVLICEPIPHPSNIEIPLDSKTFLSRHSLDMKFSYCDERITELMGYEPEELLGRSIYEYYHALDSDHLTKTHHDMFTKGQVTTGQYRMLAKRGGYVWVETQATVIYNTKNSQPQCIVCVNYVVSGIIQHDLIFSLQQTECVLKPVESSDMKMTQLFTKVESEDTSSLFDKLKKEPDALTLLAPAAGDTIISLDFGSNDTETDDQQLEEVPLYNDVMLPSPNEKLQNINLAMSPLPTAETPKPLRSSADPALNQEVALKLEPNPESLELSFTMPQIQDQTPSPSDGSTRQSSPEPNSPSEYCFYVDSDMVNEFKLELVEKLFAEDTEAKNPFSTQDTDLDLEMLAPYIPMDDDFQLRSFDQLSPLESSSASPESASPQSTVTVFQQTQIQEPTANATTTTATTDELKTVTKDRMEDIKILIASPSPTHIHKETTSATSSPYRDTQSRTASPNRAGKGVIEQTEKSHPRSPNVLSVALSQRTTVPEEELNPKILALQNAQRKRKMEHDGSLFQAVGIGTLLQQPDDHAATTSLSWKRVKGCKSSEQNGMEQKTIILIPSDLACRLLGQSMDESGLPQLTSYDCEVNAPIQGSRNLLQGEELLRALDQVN
Chain of Hepatocyte nuclear factor 6 (Homo sapiens) (Q9UBC0 whole entry, looked up, the tested form may be a part): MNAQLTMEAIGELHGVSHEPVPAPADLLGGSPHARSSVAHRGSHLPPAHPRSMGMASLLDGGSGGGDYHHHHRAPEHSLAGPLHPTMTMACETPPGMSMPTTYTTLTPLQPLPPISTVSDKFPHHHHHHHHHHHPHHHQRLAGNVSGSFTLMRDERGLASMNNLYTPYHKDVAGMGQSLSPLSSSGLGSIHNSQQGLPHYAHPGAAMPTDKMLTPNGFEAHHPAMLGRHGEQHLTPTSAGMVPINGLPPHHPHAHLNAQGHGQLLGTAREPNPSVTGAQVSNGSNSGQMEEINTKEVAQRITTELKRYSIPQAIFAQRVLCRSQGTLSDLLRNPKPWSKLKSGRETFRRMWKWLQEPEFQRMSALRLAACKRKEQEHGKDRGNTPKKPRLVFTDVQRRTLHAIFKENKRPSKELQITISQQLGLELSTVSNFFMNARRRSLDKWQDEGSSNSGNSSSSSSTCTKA

OCCCS
inactive: [1] | [2] | [3] | [4] | [5] | [6] | [7] | [8] | [9] | [10] | [11] | [12] | [13] | [14] | [15] | [16] | [17] | [18]

CCCCOCCOC(=O)COc1nc(Cl)c(Cl)cc1Cl
inactive: [1] | [2] | [3] | [4] | [5] | [19] | [7] | [8] | [10] | [11] | [12] | [13] | [20] | [14] | [15] | [16] | [17] | [18]

C=CC=CC=CCCCCC
inactive: [2] | [3] | [4] | [5] | [19] | [7] | [8] | [10] | [12] | [13] | [20] | [14] | [15] | [16] | [17]
active: [1] 40.4 µM | [11] 6.94 µM

Cc1oncc1C(=O)Nc1ccc(C(F)(F)F)cc1
inactive: [1] | [2] | [3] | [4] | [5] | [6] | [7] | [8] | [10] | [11] | [13] | [20] | [14] | [15] | [16] | [17] | [18]
active: [9] 143 µM | [12] 100 µM
